Here are results for 40 molecules from PubChem BioAssay (NCATS).

Several values for one entry are separate records, joined by “and”; a condition that tells them apart may be missing. Identical values can stand only once. Inconclusive results are not listed. Entries that show only a call come without a potency. Activity calls are given as the source filed them. Calls come from the whole dose curve; as a rule, active = well fitted inhibition curve with a large enough effect; inconclusive = small, poorly fitted or top-dose-only effect; inactive = flat fitted curve, though single readings scatter.
Potency is the fitted concentration of half-maximal effect.

For this experiment, the target named is Glutathione peroxidase 1 (Homo sapiens) (UniProt P07203). The experiment in a line: Primary qHTS Assay for Inhibitors of Recombinant Selenoprotein Glutathione Peroxidase 1 (GPX1) (AID 1845191). Note: nearly all actives have a fitted effect of over 65% in size. The conditions noted are these: recombinant GPX1, GR-coupled NADPH fluorescence, 15 min; series mostly up to 48.8 µM. The source says: Assay Provider: Elias S.J. Arner MD PhD.
Sequence of Glutathione peroxidase 1 (Homo sapiens) (P07203 whole entry, looked up): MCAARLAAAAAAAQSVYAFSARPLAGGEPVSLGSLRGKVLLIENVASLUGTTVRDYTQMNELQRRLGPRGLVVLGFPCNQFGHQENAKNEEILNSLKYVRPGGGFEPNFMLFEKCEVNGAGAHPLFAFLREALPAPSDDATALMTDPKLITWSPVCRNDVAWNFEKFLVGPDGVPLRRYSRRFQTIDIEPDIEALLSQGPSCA
Department of Medical Biochemistry and Biophysics
Karolinska Institutet, Solna, Stockholm, Sweden
Selenoprotein glutathione peroxidases (GPX), like the ubiquitously expressed GPX1 and the ferroptosis modulator GPX4, enact their antioxidant activities by reducing hydroperoxides using glutathione. […] GPX1 and GPX4 inhibitors have thus shown promise as anti-cancer agents. Existing inhibitors are often promiscuous, or modulate GPX activity only indirectly, so novel direct inhibitors identified through screening against GPX1 and GPX4 could be valuable. Here, we developed optimized glutathione reductase (GR)-coupled GPX assays for the biochemical high-throughput screen (HTS) of almost 12,000 compounds with known mechanisms of action. Initial hits were triaged using a GR counter-screen, assessed for isoform specificity using a separate GPX2 assay, and were assessed for general selenocysteine-targeting activity using a thioredoxin reductase (TXNRD1) assay. With this suite of assays, we identified novel GPX1/GPX2- and GPX4-specific inhibitors and can here present a validated pipeline for future discovery research for selenoprotein-targeting agents.
SEQUENCE No. (e.g., 1, 2, 3, etc.); […] (e.g., Cells, Incubation, Reagent, etc.); VALUE; DESCRIPTION.
1; Reagent 1; 3 uL; GPx1 enzyme or no enzyme control in 1536-well, black, solid Greiner assay plate.
2; Compound; 25 nL; Kalypsis pin tool (Wako USA) equipped with a 1536-well pin head.
3; Incubation; 30 min; room temperature.
4; Reagent 2; 1 uL; 10 nM GPX1, 1 mM GSH, 0.5 mM CHP, 0.5 mM NADPH, 100 nM GR, 0.01% BSA substrate
5; Detection; Fluorescence; ViewLux microplate reader, excitation 340 nm and emission 450 nm.
6; Incubation; 15 min; room temperature.
7; Detection; Fluorescence; ViewLux microplate reader, excitation 340 nm and emission 450 nm.
NOTES (numbers refer to Sequence numbers above)
1. 3 uL of 16.66 nM GPX1 and 0.016% BSA in assay buffer (50 mM Tris-HCl, 2 mM EDTA (pH 7.5), 150 mM NaCl) was added to columns 3-48 of 1536-well assay plates using a BioRAPTR Flying Reagent Dispenser (Let's Go Robotics (LGR), Carlsbad, CA). A no-enzyme control (0.01% BSA in TES assay buffer) was added to columns 1-2.
2. 25 nL of test compounds and DMSO controls were added to each well with a pin tool (Kalypsys).
3. The assay plates were incubated for 30 minutes at room temperature.
4. 1 uL of master mix (500 nM glutathione reductase (GR), 5 mM reduced glutathione (GSH), 2.5 mM NADPH in assay buffer) was added. 1 uL of cumene hydroperoxide (CHP) ([2.5 mM] in 50% EtOH) was then added within 5 minutes to initiate the reaction. Final concentrations were: 10 nM GPX1, 1 mM GSH, 0.5 mM CHP, 0.5 mM NADPH, 100 nM GR, 0.01% BSA.
5. Initial fluorescence readout (t=0) at 340/450 nm was measured using a ViewLux multimodal detector (PerkinElmer, Waltham, MA).
7. Endpoint fluorescence readout (t=15) at 340/450 nm was measured 15 min after room temperature incubation.
In general terms: Quantitative high-throughput screening tests each substance at several concentrations.
As to `NCCCCNCCCN`, the Potency entry was “inactive”.

For the molecule `CC1(C)C(=O)N(CCN2CCC(C(=O)c3ccc(F)cc3)CC2)c2ccccc21`, the Potency entry is “inactive”.

As for `CN(C)C(=O)[C@H](O)[C@H](Cc1ccccc1)NC(=O)c1cc2cc(Cl)ccc2[nH]1`, the Potency result was “inactive”.

For `CCOC(=O)C(C)Oc1cccc2c(=O)n(CC(=O)Nc3ccc4c(c3)OCCO4)ccc12` (stereo not given), the Potency entry was “inactive”.

For the molecule `O=c1c(O)c(-c2ccc(O)cc2O)oc2cc(O)cc(O)c12`, the Potency result is “inactive”.

With `COc1cc2c(N3CCN(C(=O)Nc4ccc(OC(C)C)cc4)CC3)ncnc2cc1OCCCN1CCCCC1`, the Potency entry was “inactive”.

With `Clc1ccc(C(Cn2ccnc2)OCc2ccc(Sc3ccccc3)cc2)c(Cl)c1` (stereo not given), the Potency entry was “inactive”.

In the case of `CC(C)c1ccc2oc3nc(N)c(C(=O)O)cc3c(=O)c2c1`, the Potency was 22.7 µM (active) and 16.3 µM (active).

Turning to `O=C(CCc1ccc(O)cc1)c1c(O)cc(O)cc1O`, the Potency result is “inactive”.

`COc1cc2nc(N3CCN(C(=O)C4CCCO4)CC3)nc(N)c2cc1OC` (stereo not given): the Potency result was “inactive”.

In the case of `CN(C)[C@@H](CCOc1cccc2ccccc12)c1ccccc1`, the Potency entry was “inactive”.

As to `CCC[C@@H]1C[C@@H](C(=O)N[C@@H]([C@H]2O[C@H](SC)[C@H](O)[C@@H](O)[C@H]2O)[C@@H](C)O)N(C)C1`, the Potency result was “inactive”.

Take `CC[C@]1(O)C[C@H]2CN(CCc3c([nH]c4ccccc34)[C@@](C(=O)OC)(c3cc4c(cc3OC)N(C=O)[C@H]3[C@@](O)(C(=O)OC)[C@H](OC(C)=O)[C@]5(CC)C=CCN6CC[C@]43[C@@H]65)C2)C1`: the Potency result was “inactive”.

`O=C(O)c1cccc(-c2noc(-c3ccccc3F)n2)c1`: the Potency entry is “inactive”.

Consider `S=c1nc[nH]c2nc[nH]c12`, for which the Potency entry was “inactive”.

Turning to `COc1ccccc1N1CCN(CCN(C(=O)C2CCCCC2)c2ccccn2)CC1`, the Potency entry is “inactive”.

For `N[C@@H](Cc1cc(I)c(Oc2cc(I)c(O)c(I)c2)c(I)c1)C(=O)O`, the Potency entry was “inactive”.

Turning to `CCOC(=O)c1c(C)n(C)c2ccc(O)cc12`, the Potency result is “inactive”.

`C[C@H](Cc1ccc(O)c(O)c1)[C@@H](C)Cc1ccc(O)c(O)c1`: the Potency entry was “inactive”.

On to `CC(=O)N1CCN(c2ccc(OC[C@H]3CO[C@](Cn4ccnc4)(c4ccc(Cl)cc4Cl)O3)cc2)CC1`, for which the Potency entry is “inactive”.

Turning to `Nc1ccn([C@@H]2O[C@H](CO)[C@@H](O)C2O)c(=O)n1` (stereo not given in full), the Potency entry is “inactive”.

As to `CCc1nc(N)nc(N)c1-c1ccc(Cl)cc1`, the Potency result is “inactive”.

Turning to `Oc1ccc(-c2nc(-c3ccc(F)cc3)c(-c3ccncc3)[nH]2)cc1`, the Potency result is “inactive”.

On to `O=C(O)CCNC(=O)c1ccc(N=Nc2ccc(O)c(C(=O)O)c2)cc1`, for which the Potency result was “inactive”.

On to `COc1cc2c(cc1OC)C1CC(=O)C(CC(C)C)CN1CC2` (stereo not given), for which the Potency entry was “inactive”.

`CCN(CC)CCOc1ccc(Cc2ccccc2)cc1`: the Potency entry was “inactive”.

Consider `O=C1NC(=O)C(c2ccccc2[N+](=O)[O-])=C1Nc1ccc(O)c(Cl)c1`, for which the Potency result was “inactive”.

Turning to `Nc1nc(Cl)nc2c1ncn2[C@H]1C[C@H](O)[C@@H](CO)O1`, the Potency entry is “inactive”.

As to `O=C(O)c1cc(=O)c2c(OCC(O)COc3cccc4oc(C(=O)O)cc(=O)c34)cccc2o1`, the Potency result is “inactive”.

On to `CCCCC(CC)COC(=O)C(C#N)=C(c1ccccc1)c1ccccc1` (stereo not given), for which the Potency entry was “inactive”.

As for `C[C@@H](c1ncncc1F)[C@](O)(Cn1cncn1)c1ccc(F)cc1F`, the Potency result was “inactive”.

As to `CC(C)c1nc(CN(C)C(=O)N[C@H](C(=O)N[C@@H](Cc2ccccc2)C[C@H](O)[C@H](Cc2ccccc2)NC(=O)OCc2cncs2)C(C)C)cs1`, the Potency result is “inactive”.

Regarding `COc1cc(C(C)=O)ccc1OCCCN1CCC(c2noc3cc(F)ccc23)CC1`, the Potency entry was “inactive”.

Consider `Cc1cc2cc3c(C)cc(=O)oc3c(C)c2o1`, for which the Potency result was “inactive”.

As to `CC1(C)CCC(C)(C)c2cc(NC(=O)c3ccc(C(=O)O)cc3)ccc21`, the Potency entry is “inactive”.

In the case of `CC1=C(C)C(=O)C(C(CCCCCC(=O)O)c2ccccc2)=C(C)C1=O` (stereo not given), the Potency result was “inactive”.

Regarding `COC(=O)C1=C(C)NC(C)=C(C(=O)OC(C)C)C1c1cccc2nonc12` (stereo not given), the Potency entry was “inactive”.

For the molecule `CS(=O)(=O)OCCCCOS(C)(=O)=O`, the Potency result is “inactive”.

As to `CCC(C)(Oc1ccc(C2(c3ccc(OC(C)(CC)C(=O)O)cc3)CCCCC2)cc1)C(=O)O` (stereo not given), the Potency entry is “inactive”.

Consider `CCCOc1ccc2nc(NC(=O)OC)[nH]c2c1`, for which the Potency entry is “inactive”.
